FBA Mtb inh: Mtb fructose-bisphosphate aldolase inhibition | purified M. tuberculosis FBA, fluorescence read-out | 360,000 compounds, 2.3% hits | AID 588726 | P9WQA3 | inhibition, % at 1 µM; in the data active = inhibition above about 27%
Target sequence (P9WQA3 whole entry, looked up): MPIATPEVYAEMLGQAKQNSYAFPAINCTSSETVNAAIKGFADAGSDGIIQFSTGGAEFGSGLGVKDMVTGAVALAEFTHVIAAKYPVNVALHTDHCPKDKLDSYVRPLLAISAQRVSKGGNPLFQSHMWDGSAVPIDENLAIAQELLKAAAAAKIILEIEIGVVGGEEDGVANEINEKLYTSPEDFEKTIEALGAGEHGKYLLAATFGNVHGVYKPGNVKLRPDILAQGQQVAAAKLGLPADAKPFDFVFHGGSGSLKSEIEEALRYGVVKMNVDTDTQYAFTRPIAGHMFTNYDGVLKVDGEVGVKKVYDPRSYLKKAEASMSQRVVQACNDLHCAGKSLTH
DUSP3 inh: DUSP3 (human) phosphatase inhibition | recombinant VHR phosphatase, pNPP absorbance | inhibition, % at 13.3 µM | 290,000 compounds, 0.52% hits | AID 1654; in the data active = inhibition above about 50%
Target sequence (P51452 whole entry, looked up): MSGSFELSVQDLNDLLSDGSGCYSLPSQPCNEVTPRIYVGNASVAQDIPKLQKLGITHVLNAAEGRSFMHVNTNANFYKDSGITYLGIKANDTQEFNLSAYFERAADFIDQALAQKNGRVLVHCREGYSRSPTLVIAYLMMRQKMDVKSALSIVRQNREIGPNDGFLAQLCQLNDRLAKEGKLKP
GDH-TPI inh: GDH-TPI coupled enzyme inhibition counter-screen. GDH-TPI coupled enzyme counterscreen, NADH absorbance. AID 588335. inhibition, % at 4.8 µM. 360,000 compounds, 1.2% hits
CCHF vOTU inh-1: blocks the CCHF virus ovarian tumor domain protease | inhibition, % at 11.5 µM | 370,000 compounds, 0.55% hits | CCHFV vOTU protease, Pep-AMC fluorescence
SARS 3CLpro inh: SARS-CoV 3CLpro protease inhibition. P0C6X7. recombinant SARS-CoV 3CLpro, quenched FRET peptide cleavage. inhibition, % at 6 µM. 290,000 compounds, 0.14% hits; in the data active = inhibition above about 12%
RecA intein inh: Mtb RecA intein splicing inhibition. P9WHJ3. cell-free RecA intein splicing, fluorescence. inhibition, % (test concentration not listed). 290,000 compounds, 0.75% hits. AID 2221; in the data active = inhibition above about 30%
CCHF vOTU inh-2: CCHFV vOTU protease inhibition, confirmation. shares compounds with CCHF vOTU inh-1. Recombinant CCHFV vOTU, Pep-AMC fluorescence. inhibition, % at 11.5 µM. 1,900 compounds, 17% hits
Numbers stand for hits. Rows were chosen to be rich in hits. Some 4.7% of all compounds tested hit in one or more screens of this group. Cut-off read from the data, not from the text of the source, unless noted: active = inhibition above about 30%; inactive = the rest.

For O=C(NCc1ccc(N2CCCC2=O)cc1)c1cc(COc2c(F)cccc2F)on1 the results were FBA Mtb inh inactive, DUSP3 inh inactive, GDH-TPI inh inactive, CCHF vOTU inh-1 37.8, SARS 3CLpro inh inactive, RecA intein inh inactive and CCHF vOTU inh-2 inactive.
For Cc1nn(-c2ccccc2)c2sc(C(=O)N3CCN(C(c4ccccc4)c4ccc(Cl)cc4)CC3)cc12 (configuration not stated) the results were CCHF vOTU inh-1 inactive.
For CN(C)CCNC(=O)c1cccc(-c2cccc3nccn23)c1 the results were FBA Mtb inh inactive, GDH-TPI inh inactive and CCHF vOTU inh-1 inactive.
For Cn1c(=S)c2[nH]c(SCC3CCCO3)nc2n(C)c1=O (configuration not stated) the results were FBA Mtb inh inactive, GDH-TPI inh inactive and CCHF vOTU inh-1 inactive.
`O=C(c1ccc(C#Cc2ccccc2)o1)N1CCN(c2ccccn2)CC1` gave FBA Mtb inh inactive, DUSP3 inh inactive, GDH-TPI inh inactive, CCHF vOTU inh-1 inactive, SARS 3CLpro inh inactive and RecA intein inh inactive.
Cc1cnc2nc(-c3ccccc3)ccc2c1 was read as FBA Mtb inh inactive and CCHF vOTU inh-1 inactive.
`CCc1ccc([C@@H]2CC=C(C(=O)O)[C@H](c3ccc(C)cc3)N2S(=O)(=O)c2ccc(C)cc2)cc1` gave FBA Mtb inh inactive, GDH-TPI inh inactive, CCHF vOTU inh-1 32 and CCHF vOTU inh-2 inactive.
O=c1cc(CN(Cc2ccccc2)Cc2ccccc2)c2c(ccc3ccccc32)o1 was read as FBA Mtb inh inactive and CCHF vOTU inh-1 inactive.
COC(=O)C1=C(C)N(C)C(=NCc2ccccc2)NC1c1ccc(F)cc1 (configuration not stated) was read as CCHF vOTU inh-1 inactive.
Screening CC(C)C[C@H](NC(=O)C1CC1)C(=O)N1CCC[C@H]1C(=O)NCc1ccccc1 returned CCHF vOTU inh-1 inactive.
CCOC(=O)c1cc(Cl)c2c(ccc3ccccc32)n1 was read as FBA Mtb inh inactive, GDH-TPI inh inactive and CCHF vOTU inh-1 inactive.
For CCCC[n+]1ccn(C2=C([O-])c3ccccc3C(=O)/C2=N\S(=O)(=O)c2ccccc2)c1 the results were FBA Mtb inh inactive, DUSP3 inh inactive, GDH-TPI inh inactive, CCHF vOTU inh-1 58, SARS 3CLpro inh inactive, RecA intein inh inactive and CCHF vOTU inh-2 54.
CC1(C(=O)Nc2cccc(OC(F)(F)F)c2)Cc2c(-c3cccc(C(F)(F)F)c3)ccnc2O1 (configuration not stated) was read as FBA Mtb inh inactive, GDH-TPI inh inactive, CCHF vOTU inh-1 40 and CCHF vOTU inh-2 inactive.
`CC(C)C1S/C(=N/N=C/c2cccs2)NC1=O` (configuration not stated) gave FBA Mtb inh inactive, DUSP3 inh inactive, GDH-TPI inh inactive, CCHF vOTU inh-1 34.8, SARS 3CLpro inh inactive, RecA intein inh inactive and CCHF vOTU inh-2 inactive.
Screening Cc1nc2nc(SCC(=O)c3ccc([N+](=O)[O-])cc3)[nH]c2cc1Br returned FBA Mtb inh inactive, DUSP3 inh inactive, GDH-TPI inh inactive, CCHF vOTU inh-1 inactive, SARS 3CLpro inh inactive and RecA intein inh inactive.
`C#CCNC(=O)c1cc(-c2ccccc2)sc1N` gave CCHF vOTU inh-1 inactive.
`CNc1ccc2oc(C[C@H]3O[C@@]4(CC[C@H]3C)O[C@H]([C@H](C)C(=O)c3ccc[nH]3)[C@H](C)C[C@H]4C)nc2c1C(=O)O` gave FBA Mtb inh inactive, DUSP3 inh inactive, GDH-TPI inh inactive, CCHF vOTU inh-1 54, RecA intein inh inactive and CCHF vOTU inh-2 inactive.
For O=C(c1ccc(COc2ccc(Cl)cc2)o1)N1CCN(Cc2ccc3c(c2)OCO3)CC1 the results were FBA Mtb inh inactive, DUSP3 inh inactive, GDH-TPI inh inactive, CCHF vOTU inh-1 30, SARS 3CLpro inh inactive, RecA intein inh inactive and CCHF vOTU inh-2 inactive.
CC[C@H](CO)Oc1cc(NCc2cccc(N)c2)c2ncn(C(C)C)c2c1 was read as CCHF vOTU inh-1 75 and CCHF vOTU inh-2 57.
Screening CCCCC[C@@H](C)N1C[C@@H](COCc2ccccc2)Oc2cc(N3CC[C@@H](N(C)C)C3)ccc2S1(=O)=O returned CCHF vOTU inh-1 34.7 and CCHF vOTU inh-2 inactive.
For CCOC(=O)c1cc2c(ccn2C)n1CC(=O)N(Cc1ccccc1)c1ccccc1 the results were FBA Mtb inh inactive, DUSP3 inh inactive, GDH-TPI inh inactive, CCHF vOTU inh-1 55, SARS 3CLpro inh inactive, RecA intein inh inactive and CCHF vOTU inh-2 inactive.
Screening Nc1ncnc2nc(SCc3ccccc3)[nH]c12 returned FBA Mtb inh inactive, DUSP3 inh inactive, GDH-TPI inh inactive, CCHF vOTU inh-1 inactive, SARS 3CLpro inh inactive and RecA intein inh inactive.
`CN(CC(=O)Nc1ccc(F)cc1)C(=O)C1CCN(S(=O)(=O)c2ccc3c(c2)OCCO3)CC1` gave FBA Mtb inh inactive, GDH-TPI inh inactive, CCHF vOTU inh-1 34.4, RecA intein inh inactive and CCHF vOTU inh-2 inactive.
`CCC(c1nnnn1-c1c(C)cccc1C)N1CCCN(Cc2ccc(F)cc2)CC1` (configuration not stated) gave CCHF vOTU inh-1 inactive.
For COc1cc(NC(=O)c2ccc(NS(=O)(=O)c3c(C)noc3C)cc2)cc(OC)c1 the results were FBA Mtb inh inactive, DUSP3 inh inactive, GDH-TPI inh inactive, CCHF vOTU inh-1 inactive, SARS 3CLpro inh inactive and RecA intein inh inactive.
Screening CC(C)Cc1ccc(-c2cc3nc(NCCCn4ccnc4)ccn3n2)cc1 returned FBA Mtb inh inactive, GDH-TPI inh inactive, CCHF vOTU inh-1 29.9 and CCHF vOTU inh-2 inactive.
For CN(Cc1ccco1)C(=O)c1cccc(S(=O)(=O)N2CCN(Cc3ccccc3)CC2)c1 the results were FBA Mtb inh inactive, GDH-TPI inh inactive, CCHF vOTU inh-1 34 and CCHF vOTU inh-2 inactive.
`C[C@@H]1CCCCO[C@H](CN(C)C(=O)Nc2ccc(C(F)(F)F)cc2)[C@@H](C)CN([C@H](C)CO)C(=O)c2cc(NC(=O)c3ccncc3)ccc2O1` gave FBA Mtb inh inactive, GDH-TPI inh inactive, CCHF vOTU inh-1 32 and CCHF vOTU inh-2 inactive.

Screens (PubChem BioAssay)
